Measured values published in PubChem BioAssay (NCI).
This is part of a sample that, as a whole, favours compounds with a hit. Of some 79,000 tested, about 15% had one in any assay. Calls of active or inactive are those of the source. Rule as the data show it: active = growth inhibition above about 70%; inactive = the rest.

Key:
[1] = NCI Yeast Anticancer Drug Screen. Data for the rad52 strain (AID 147);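 also: 0% = growth of vehicle-treated control cultures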; settings: S. cerevisiae rad52 mutant growth inhibition, hits give high values
Summary of the method: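 Here a repair-compromised yeast strain receives each compound; its growth is then quantified and normalised to vehicle-only controls.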

[2] = NCI Yeast Anticancer Drug Screen. Data for the wt1 strain (AID 149);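 also: 0% = growth of vehicle-treated wt1 cultures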; settings: S. cerevisiae wt1 strain (SPY 50644) growth inhibition, hits give high values
Summary of the method: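 Readout: yeast growth inhibition, normalised to vehicle controls, in the wt1 strain exposed to test compounds.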

[3] = NCI Yeast Anticancer Drug Screen. Data for the rad50EPP+ strain (AID 151);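 also: 0% = growth of vehicle-treated control cultures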; settings: S. cerevisiae rad50 mutant strain, hits give high values
Summary of the method: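 Read-out is yeast growth inhibition relative to vehicle; cells used were the rad50EPP+ strain.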

[4] = NCI Yeast Anticancer Drug Screen. Data for the rad50 strain (AID 155);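 also: 0% = growth of vehicle-only cultures of the same strain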; settings: S. cerevisiae rad50 strain growth inhibition, hits give high values
Summary of the method: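 Compounds were tested on a yeast strain with an engineered DNA damage repair alteration; the reported value is growth inhibition normalised to vehicle treatment.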

[5] = NCI Yeast Anticancer Drug Screen. Data for the mec2-1 strain (AID 157); settings: S. cerevisiae mec2-1 strain, hits give high values
Summary of the method: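 Using mec2-1 yeast: add compound, measure growth, express inhibition versus vehicle-treated cultures.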

[6] = NCI Yeast Anticancer Drug Screen. Data for the rad14 strain (AID 159);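 also: 0% = growth of vehicle-treated control cultures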; settings: S. cerevisiae rad14 strain growth inhibition, hits give high values
Summary of the method: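 Compound-treated yeast with a defined DNA-repair lesion; growth inhibition normalised to vehicle-treated cultures.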

[7] = NCI Yeast Anticancer Drug Screen. Data for the cln2 rad14 strain (AID 165);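 also: 0% = growth equal to vehicle treated cultures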; settings: S. cerevisiae cln2 rad14 strain, hits give high values
Summary of the method: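 Yeast strain cln2 rad14, bearing defects in cell cycle control and DNA repair, serves as the test system; values reflect growth inhibition compared with vehicle.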

[8] = NCI Yeast Anticancer Drug Screen. Data for the bub3 strain (AID 167); settings: S. cerevisiae bub3 mutant strain, hits give high values
Summary of the method: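 Growth of a checkpoint-deficient yeast mutant is measured after compound exposure. Values represent inhibition relative to vehicle.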

[9] = NCI Yeast Anticancer Drug Screen. Data for the wt2 strain (AID 169);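 also: 0% = growth of vehicle-treated yeast cultures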; settings: S. cerevisiae wt2 strain growth inhibition, hits give high values
Summary of the method: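 Treated yeast vs. vehicle-treated yeast: growth inhibition determined.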

[10] = NCI Yeast Anticancer Drug Screen. Data for the mlh1 strain (AID 171);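 also: 0% = growth of vehicle-treated control cultures of the same strain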; settings: S. cerevisiae mlh1 strain growth inhibition, hits give high values
Summary of the method: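 A yeast strain with a defined genetic lesion serves as the test organism. Cultures receive compound or vehicle, and growth is measured.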

[11] = NCI Yeast Anticancer Drug Screen. Data for the sgs1 strain (AID 173);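 also: 0% = growth of vehicle-only control cultures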; settings: S. cerevisiae sgs1 mutant, hits give high values
Summary of the method: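 A genetically defined yeast mutant is incubated with the test compound, and its growth is compared to that of the same strain given vehicle.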

[12] = NCI Yeast Anticancer Drug Screen. Data for the mlh1 rad18 strain (AID 175); settings: S. cerevisiae mlh1 rad18 strain growth inhibition, hits give high values
Summary of the method: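 Steps: expose repair-defective yeast to compound; measure growth; express inhibition against vehicle-treated controls.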

[13] = NCI Yeast Anticancer Drug Screen. Data for the rad18 strain (AID 177); settings: S. cerevisiae rad18 mutant growth inhibition, hits give high values
Summary of the method: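 Measured value is growth inhibition of a yeast strain bearing a DNA repair alteration, referenced to vehicle-treated cells.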

[14] = NCI Yeast Anticancer Drug Screen. Data for the mgt1 strain (AID 153); settings: S. cerevisiae mgt1 mutant growth inhibition, hits give high values
Summary of the method: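 Measured: inhibition of mgt1 yeast growth by compound, normalized to vehicle-treated cultures.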

[15] = NCI Yeast Anticancer Drug Screen. Data for the sgs1 mgt1 strain (AID 161);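 also: 0% = growth of cultures given vehicle only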; settings: S. cerevisiae sgs1 mgt1 strain, hits give high values
Summary of the method: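 This yeast growth screen uses a strain with defined DNA-repair lesions; compound-treated growth is compared with vehicle-treated growth.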

[16] = NCI Yeast Anticancer Drug Screen. Data for the CLN2oe strain (AID 163);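 also: 0% = growth of vehicle-only control cultures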; settings: S. cerevisiae CLN2oe strain, hits give high values
Summary of the method: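 Whole-cell yeast growth assay. A strain engineered for altered cell-cycle control received compound, and inhibition relative to vehicle-treated cultures was recorded.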

[17] = at 5.0 µM (retest, dose inferred, filed as 0.5)
[18] = at 50.0 µM (retest, dose inferred, filed as 5.0)

Measured: growth inhibition

Cc1cccc2c1nc1ccc(Cl)cc1[n+]2C
active: [1]; at 11.0 µM 79% | [1]; at 33.0 µM 98% | [1]; at 100.0 µM 97% | [2]; at 33.0 µM 97% | [2]; at 100.0 µM 96% | [3]; at 33.0 µM 93% | [3]; at 100.0 µM 95% | [4]; at 11.0 µM 84% | [4]; at 33.0 µM 96% | [4]; [18] 96% | [4]; at 50.0 µM 98% | [4]; at 100.0 µM 97% | [5]; at 11.0 µM 85% | [5]; at 33.0 µM 96% | [5]; [18] 96% | [5]; at 50.0 µM 98.8% | [5]; at 100.0 µM 97% | [6]; at 33.0 µM 97% | [6]; at 100.0 µM 97% | [7]; [18] 95% | [7]; at 50.0 µM 96.5% | [8]; at 11.0 µM 82% | [8]; at 33.0 µM 95% | [8]; [18] 94% | [8]; at 50.0 µM 98% | [8]; at 100.0 µM 96% | [9]; at 11.0 µM 92% | [9]; at 33.0 µM 97% | [9]; at 100.0 µM 95% | [10]; at 11.0 µM 82% | [10]; at 33.0 µM 97% | [10]; at 100.0 µM 97% | [11]; at 11.0 µM 89% | [11]; at 33.0 µM 97% | [11]; at 100.0 µM 97% | [12]; [18] 95% | [12]; at 50.0 µM 98.3% | [13]; at 11.0 µM 91% | [13]; at 33.0 µM 97% | [13]; at 100.0 µM 96%
inactive: [1]; at 1.2 µM 0% | [1]; at 3.7 µM 9% | [2]; at 1.2 µM -1% | [2]; at 3.7 µM 4% | [2]; at 11.0 µM 41% | [3]; at 1.2 µM -4% | [3]; at 3.7 µM 4% | [3]; at 11.0 µM 64% | [4]; at 1.2 µM 2% | [4]; at 3.7 µM 9% | [4]; [17] 11% | [5]; at 1.2 µM 1% | [5]; at 3.7 µM 18% | [5]; [17] 3% | [6]; at 1.2 µM 2% | [6]; at 3.7 µM 8% | [6]; at 11.0 µM 57% | [7]; [17] 4% | [8]; at 1.2 µM 0% | [8]; at 3.7 µM 10% | [8]; [17] 0% | [9]; at 1.2 µM -2% | [9]; at 3.7 µM 2% | [10]; at 1.2 µM -3% | [10]; at 3.7 µM 7% | [11]; at 1.2 µM 3% | [11]; at 3.7 µM 13% | [12]; [17] 25% | [13]; at 1.2 µM 25% | [13]; at 3.7 µM 62%

CN1CCN(C(=O)/C=C/C(=O)c2ccccc2)CC1
inactive: [1]; at 1.2 µM 4% | [1]; at 3.7 µM 11% | [1]; at 11.0 µM 24% | [1]; at 33.0 µM 63% | [2]; at 1.2 µM 4% | [2]; at 3.7 µM 12% | [2]; at 11.0 µM 24% | [2]; at 33.0 µM 47% | [3]; at 1.2 µM 4% | [3]; at 3.7 µM 13% | [3]; at 11.0 µM 31% | [3]; at 33.0 µM 50% | [3]; at 100.0 µM 66% | [14]; at 1.2 µM 2% | [14]; at 3.7 µM 10% | [14]; at 11.0 µM 34% | [4]; at 1.2 µM -3% | [4]; at 3.7 µM -8% | [4]; [17] 9% | [4]; at 11.0 µM 23% | [4]; at 33.0 µM 69% | [4]; [18] -3% | [6]; at 1.2 µM 9% | [6]; at 3.7 µM 12% | [6]; at 11.0 µM 20% | [6]; at 33.0 µM 40% | [15]; [17] 6% | [15]; [18] -9% | [16]; at 1.2 µM 3% | [16]; at 3.7 µM 6% | [16]; at 11.0 µM 15% | [16]; at 33.0 µM 36% | [7]; [17] 39% | [7]; [18] -10% | [8]; at 1.2 µM -3% | [8]; at 3.7 µM 3% | [8]; [17] 7% | [8]; at 11.0 µM 28% | [9]; at 1.2 µM 1% | [9]; at 3.7 µM 10% | [9]; at 11.0 µM 36% | [10]; at 1.2 µM -1% | [10]; at 3.7 µM 12% | [10]; at 11.0 µM 35% | [11]; at 1.2 µM 5% | [11]; at 3.7 µM 15% | [11]; at 11.0 µM 42% | [12]; [17] -5% | [12]; [18] 7% | [13]; at 1.2 µM 2% | [13]; at 3.7 µM 11% | [13]; at 11.0 µM 38%
active: [1]; at 100.0 µM 86% | [2]; at 100.0 µM 87% | [14]; at 33.0 µM 79% | [14]; at 100.0 µM 95% | [4]; at 50.0 µM 93.3% | [4]; at 100.0 µM 90% | [6]; at 100.0 µM 87% | [15]; at 50.0 µM 95.5% | [16]; at 100.0 µM 76% | [7]; at 50.0 µM 72.8% | [8]; at 33.0 µM 80% | [8]; [18] 91% | [8]; at 50.0 µM 82.5% | [8]; at 100.0 µM 90% | [9]; at 33.0 µM 76% | [9]; at 100.0 µM 93% | [10]; at 33.0 µM 85% | [10]; at 100.0 µM 96% | [11]; at 33.0 µM 84% | [11]; at 100.0 µM 95% | [12]; at 50.0 µM 97.5% | [13]; at 33.0 µM 84% | [13]; at 100.0 µM 95%
